From PubChem BioAssay (NCATS)
Results filed as inconclusive are left out. The source made the active and inactive calls. Calls come from the whole dose curve; as a rule, active = well fitted curve in the direction sought with a large enough effect; inconclusive = small, poorly fitted or top-dose-only effect, or another doubt; inactive = no such curve, though single readings can be large; an effect the other way counts as inactive or inconclusive.

Assays:
[1] = target: Glutathione peroxidase 1 (Homo sapiens) (UniProt P07203); test: Primary qHTS Assay for Inhibitors of Recombinant Selenoprotein Glutathione Peroxidase 1 (GPX1) (AID 1845191); note: nearly all actives have a fitted effect of over 65% in size
Glutathione peroxidase 1 (Homo sapiens), sequence (P07203 whole entry, looked up): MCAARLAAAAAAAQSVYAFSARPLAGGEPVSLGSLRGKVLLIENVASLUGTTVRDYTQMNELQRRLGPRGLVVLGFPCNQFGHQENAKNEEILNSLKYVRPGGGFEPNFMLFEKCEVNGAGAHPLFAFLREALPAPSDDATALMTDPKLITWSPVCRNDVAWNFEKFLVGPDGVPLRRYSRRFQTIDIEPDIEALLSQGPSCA
Method in brief: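 GPX1 10 nM, GR 100 nM, GSH 1 mM, NADPH 0.5 mM, CHP 0.5 mM (final). 30-min cpd preincubation, RT. Ex340/Em450 read t=0, t=15 min.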

[2] = target: Phospholipid hydroperoxide glutathione peroxidase GPX4 (Homo sapiens) (UniProt P36969); test: Primary qHTS Assay for Inhibitors of Recombinant Selenoprotein Glutathione Peroxidase 4 (GPX4) (AID 1845192); note: nearly all actives have a fitted effect of over 65% in size
Phospholipid hydroperoxide glutathione peroxidase GPX4 (Homo sapiens), sequence (P36969 whole entry, looked up): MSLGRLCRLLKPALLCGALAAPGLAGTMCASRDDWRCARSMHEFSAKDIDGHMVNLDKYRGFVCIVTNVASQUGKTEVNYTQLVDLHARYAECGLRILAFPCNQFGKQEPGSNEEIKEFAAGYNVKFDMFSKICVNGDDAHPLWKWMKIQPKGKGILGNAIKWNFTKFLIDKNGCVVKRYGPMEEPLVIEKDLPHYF
Method in brief: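 qHTS, GR-coupled: GPX4 200 nM + cpd 30 min RT → GSH 1 mM, NADPH 0.5 mM, GR 100 nM → CHP 0.5 mM start; fluor 340/450 at t0 and t15 min; no-enzyme wells as control.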

[3] = Quantitative High-Throughput drug screen in 47 multiple myeloma cell lines against the NCATS MIPE library collection: FR4_PLB cell viability assay (AID 1918924; note: nearly all actives have a fitted effect of over 35% in size; note: potency is the fitted concentration of half-maximal effect)
Method in brief: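 Relative luminescence from CellTiter-Glo served as the viability signal, referenced to DMSO-treated (100%) and cell-free medium (0%) controls. Treatment lasted 48 hours at 37C with 500 cells per well.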

[4] = Quantitative High-Throughput drug screen in 47 multiple myeloma cell lines against the NCATS MIPE library collection: EJM_DSMZ cell viability assay (AID 1918926; note: nearly all actives have a fitted effect of over 30% in size; note: potency is the fitted concentration of half-maximal effect)
Method in brief: (§1)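 CellTiter-Glo luminescence (ATP) after 48 h compound exposure, 37C/5% CO2; 500 cells/well; MIPE 4.0 approved/investigational drugs pinned in; DMSO = 100%, media only = 0% viability.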

[5] = Quantitative High-Throughput drug screen in 47 multiple myeloma cell lines against the NCATS MIPE library collection: AMO1_DSMZ cell viability assay (AID 1918927; note: nearly all actives have a fitted effect of over 30% in size; note: potency is the fitted concentration of half-maximal effect)
Method in brief: as §1

[6] = Quantitative High-Throughput drug screen in 47 multiple myeloma cell lines against the NCATS MIPE library collection: Delta47_JCRB cell viability assay (AID 1918925; note: nearly all actives have a fitted effect of over 45% in size; note: potency is the fitted concentration of half-maximal effect)
Method in brief: as §1

Measured: Potency

CCCOc1ccc(C(=O)OCCN(CC)CC)cc1N
not listed: [6]
inactive: all other assays above

CCC(=O)O[C@]1(C(=O)CCl)[C@@H](C)C[C@H]2[C@@H]3CCC4=CC(=O)C=C[C@]4(C)[C@@]3(F)[C@@H](O)C[C@@]21C
inactive: [1] | [2] | [4]

C[C@@H](CN1CC(=O)NC(=O)C1)N1CC(=O)NC(=O)C1
inactive: [1] | [2] | [3] | [4]

CCOC(=O)[C@H](CCc1ccccc1)N[C@H]1CCc2ccccc2N(CC(=O)O)C1=O
inactive: [1] | [2]
active: [6] 20.9 µM | [4] 23.5 µM | [5] 7.43 µM

CCC(=O)O[C@]1(C(=O)SCF)[C@H](C)C[C@H]2[C@@H]3C[C@H](F)C4=CC(=O)C=C[C@]4(C)[C@@]3(F)[C@@H](O)C[C@@]21C
not listed: [4]
inactive: all other assays above

CCn1cc(C(=O)O)c(=O)c2cc(F)c(N3CCNCC3)nc21
inactive: [1] | [2] | [6] | [4]

CO[C@@]12[C@H](COC(N)=O)C3=C(C(=O)C(C)=C(N)C3=O)N1C[C@@H]1N[C@@H]12
inactive: [1] | [2] | [5]
active: [3] 26.4 µM | [6] 23.5 µM

CCCc1cc(C(N)=S)ccn1
inactive: all assays above

O=NN(CCCl)C(=O)NC1CCCCC1
inactive: [1] | [2] | [4] | [5]

CCCCOc1ccc(CC(=O)NO)cc1
inactive: [1] | [2]
active: [4] 5.26 µM | [5] 11.8 µM

OC(Cn1cncn1)(Cn1cncn1)c1ccc(F)cc1F
active: [5] 0.0418 µM
not listed: [6]
inactive: all other assays above

C#CCN[C@@H]1CCc2ccccc21
not listed: [4]
inactive: all other assays above

CCOc1cc(N)c(Cl)cc1C(=O)NCC1CN(Cc2ccc(F)cc2)CCO1 (centres undefined)
inactive: [1] | [2] | [6] | [4]

O=C(O)c1cn(C2CC2)c2cc(N3CCNCC3)c(F)cc2c1=O
inactive: [1] inactive [at 9.52 µM] | [2] | [3] | [4]

Nc1ccc(S(=O)(=O)Nc2ccccn2)cc1
not listed: [6]
inactive: all other assays above

CNS(=O)(=O)Cc1ccc2[nH]cc(CCN(C)C)c2c1
not listed: [6]
inactive: all other assays above

CCOC(=O)[C@H](CCc1ccccc1)N[C@H]1CS[C@H](c2cccs2)CN(CC(=O)O)C1=O
inactive: [1] | [2]
active: [6] 2.96 µM | [5] 1.32 µM

CCc1cc(C(N)=S)ccn1
inactive: [1] | [2] | [4] | [5]

O[C@@H](CNC[C@H](O)[C@H]1CCc2cc(F)ccc2O1)[C@@H]1CCc2cc(F)ccc2O1
active: [6] 18.7 µM | [5] 26.4 µM
inactive: [1] | [2] | [4]

Cc1ncc([N+](=O)[O-])n1CCO
inactive: [1] | [2] | [6] | [4]

CN1CCCC(n2nc(Cc3ccc(Cl)cc3)c3ccccc3c2=O)CC1 (centres undefined)
inactive: [1] | [2]
active: [3] 23.5 µM | [4] 1.05 µM

CC(C)C1CCC(C(=O)N[C@H](Cc2ccccc2)C(=O)O)CC1 (some centres undefined)
not listed: [3]
inactive: all other assays above

COc1ccc2c(c1)c(CC(=O)OCC(=O)O)c(C)n2C(=O)c1ccc(Cl)cc1
inactive: [1] | [2] | [3] | [5]

NS(=O)(=O)c1cc2c(cc1Cl)NC(C(Cl)Cl)NS2(=O)=O (centres undefined)
not listed: [6]
inactive: all other assays above

COc1cnc(NS(=O)(=O)c2ccc(N)cc2)nc1
inactive: [1] | [2] | [3] | [4]

COCCCOc1cc(C[C@@H](C[C@H](N)[C@@H](O)C[C@H](C(=O)NCC(C)(C)C(N)=O)C(C)C)C(C)C)ccc1OC
inactive: [1] | [2] | [4] | [5]

CCCCCCNC(=O)n1cc(F)c(=O)[nH]c1=O
inactive: [1] | [2] | [4]

CC(=O)[C@H]1CC[C@H]2[C@@H]3CC=C4C[C@@H](O)CC[C@]4(C)[C@H]3CC[C@]12C
not listed: [4]
inactive: all other assays above

O=c1cc(O)c(Cl)c[nH]1
active: [5] 2.64 µM
not listed: [4]
inactive: all other assays above

COc1ccc(C(=O)CC(=O)c2ccc(C(C)(C)C)cc2)cc1
inactive: [1] | [2]
active: [4] 1.48 µM | [5] 1.87 µM

CC(C)(C)NC(=O)[C@H]1CC[C@H]2[C@@H]3CC[C@H]4NC(=O)C=C[C@]4(C)[C@H]3CC[C@]12C
inactive: [1] | [2]
active: [6] 0.526 µM | [4] 0.662 µM | [5] 18.7 µM

O=C(O)c1ccc(-n2nc(-c3ccccc3O)nc2-c2ccccc2O)cc1
inactive: [1] | [2]
active: [3] 23.5 µM | [5] 29.6 µM

S=P(N1CC1)(N1CC1)N1CC1
inactive: [1] | [2] inactive [at 0.409 µM] | [3] | [4]

CN(CCOc1ccc(CC2SC(=O)NC2=O)cc1)c1ccccn1 (centres undefined)
not listed: [4]
inactive: all other assays above

CC(=O)CC(c1ccccc1)c1c(O)c2ccccc2oc1=O (centres undefined)
inactive: [1] | [2] | [3] | [4]

CN(Cc1cc(Br)cc(Br)c1N)C1CCCCC1
not listed: [4]
inactive: all other assays above

CO[C@@H]1[C@@H](OC(N)=O)[C@@H](O)[C@H](Oc2ccc3c(O)c(NC(=O)c4ccc(O)c(CC=C(C)C)c4)c(=O)oc3c2C)OC1(C)C
inactive: [2]
active: [6] 5.26 µM | [4] 5.26 µM

Cc1c(-c2ccc(O)cc2)n(Cc2ccc(OCCN3CCCCCC3)cc2)c2ccc(O)cc12
inactive: [2]
